The record followed here is PubChem BioAssay (EPA / NIEHS).

Molecules are shown by their SMILES. Activity calls are given as the source filed them. How the source made its calls: active means hit-call score of the fitted dose curve at least 0.9, where 1 is the maximum; inactive means score below 0.9.

Common to all, as to details: mRNA level, 48 h; actives raise or lower the signal
Read-out in assay [1]: matrix metalloproteinase-3 (MMP3), MMP3 (gene 4314)
As to the kind of experiment: LTEA_HepaRG_MMP3: Life Technologies and Expression Analysis (LTEA) Assay for matrix metalloproteinase-3 (MMP3) using HepaRG (AID 2283519). A digest of the protocol:
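Fluidigm-based TaqMan qRT-PCR, normalized to ACTB, GAPDH and POLR2A and fitted bidirectionally versus 0.5% DMSO, measured transcript levels. Treatment: duplicate 48 h exposures of HepaRG cells, ~100,000/well, to eight half-log concentrations topping at 100 uM.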

Read-out in assay [2]: Paternally Expressed 10 (PEG10), PEG10 (gene 23089)
As to the kind of experiment: LTEA_HepaRG_PEG10: Life Technologies and Expression Analysis (LTEA) Assay for Paternally Expressed 10 (PEG10) using HepaRG (AID 2283520). A digest of the protocol: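 PEG10 transcript measured by Fluidigm qRT-PCR, normalized to three housekeeping genes, in HepaRG cells treated 48 h (highest 100 uM, half-log steps, 0.5% DMSO vehicle). Cells plated 48 h before switching to serum-free induction medium.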

Read-out in assay [3]: Nuclear factor NF-kappa-B p105 subunit (Homo sapiens) (UniProt P19838)
Nature of the assay: LTEA_HepaRG_NFKB1: Life Technologies and Expression Analysis (LTEA) Assay for Nuclear Factor Kappa B Subunit 1 (NFKB1) using HepaRG (AID 2283521). Put shortly:
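Differentiated human HepaRG cells were exposed for 48 h in serum-free induction medium to eight concentrations (top 100 uM, half-log steps, 0.5% DMSO), in duplicate. NFKB1 mRNA was measured by TaqMan qRT-PCR, normalized to ACTB/GAPDH/POLR2A, and fitted bidirectionally against DMSO.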

Read-out in assay [4]: Protein phosphatase 2A (PPP2R4), PTPA (gene 5524)
As to the kind of experiment: LTEA_HepaRG_PPP2R4: Life Technologies and Expression Analysis (LTEA) Assay for Protein phosphatase 2A (PPP2R4) using HepaRG (AID 2283522). Put shortly:
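Expression was quantified by Fluidigm qRT-PCR normalised to three housekeeping genes after 48 h treatment. Human HepaRG cells received an 8-point series from 100 µM downward by half-logs, in duplicate with 0.5% DMSO vehicle and 1 mM phenobarbital as induction control.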

Read-out in assay [5]: Phosphatase and tensin (PTEN), PTEN (gene 5728)
As to the kind of experiment: LTEA_HepaRG_PTEN: Life Technologies and Expression Analysis (LTEA) Assay for Phosphatase and tensin (PTEN) using HepaRG (AID 2283523). A digest of the protocol:
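Read-out: TaqMan qRT-PCR of PTEN transcript, normalized to three housekeeping genes, fitted in both directions against 0.5% DMSO. Differentiated human HepaRG cultures received chemicals for 48 h, eight-point half-log series topping at 100 uM.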

Read-out in assay [6]: solute carrier (SLC22A1), SLC22A1 (gene 6580)
As to the kind of experiment: LTEA_HepaRG_SLC22A1: Life Technologies and Expression Analysis (LTEA) Assay for solute carrier (SLC22A1) using HepaRG (AID 2283524). Put shortly:
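Transcript level of SLC22A1 quantified by qRT-PCR (normalized to three housekeeping genes) after 48 h chemical exposure of HepaRG cells, eight concentrations up to 100 µM, half-log steps, 0.5% DMSO vehicle. Gain or loss relative to DMSO fitted bidirectionally.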

Read-out in assay [7]: Pyruvate Dehydrogenase Kinase 4 (PDK4), PDK4 (gene 5166)
As to the kind of experiment: LTEA_HepaRG_PDK4: Life Technologies and Expression Analysis (LTEA) Assay for Pyruvate Dehydrogenase Kinase 4 (PDK4) using HepaRG (AID 2283525). A digest of the protocol:
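Readout is qRT-PCR of PDK4 transcript, normalized to three housekeeping genes, with bidirectional fitting against 0.5% DMSO vehicle. Differentiated HepaRG cells were treated 48 h in serum-free induction medium, duplicate wells, eight-point half-log series topping at 100 uM.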

Read-out in assay [8]: NAD(P)H dehydrogenase [quinone] 1 (NQO1), NQO1 (gene 1728)
As to the kind of experiment: LTEA_HepaRG_NQO1: Life Technologies and Expression Analysis (LTEA) Assay for NAD(P)H dehydrogenase [quinone] 1 (NQO1) using HepaRG (AID 2283526). Put shortly:
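NQO1 transcript induction or loss measured by TaqMan qRT-PCR, referenced to three housekeeping genes and fitted bidirectionally against 0.5% DMSO. HepaRG cultures exposed 48 h, duplicate, eight-point half-log series, top 100 uM.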

Read-out in assay [9]: Nuclear factor erythroid 2-related factor 2 (Homo sapiens) (UniProt Q16236)
Nature of the assay: LTEA_HepaRG_NFE2L2: Life Technologies and Expression Analysis (LTEA) Assay for Nuclear factor erythroid 2-related factor 2 (NFE2L2) Transcription Factor using HepaRG (AID 2283527).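 On outcome: TaqMan qRT-PCR transcript level normalised to ACTB GAPDH and POLR2A housekeeping genes.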 Put shortly:
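NFE2L2 transcript level was read by qRT-PCR (housekeeping ACTB/GAPDH/POLR2A normalisation) after 48 h chemical treatment of HepaRG in serum-free induction medium. Duplicate 8-point half-log curves, top 100 uM, 0.5% DMSO vehicle; up- or down-regulation fitted against vehicle.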

Read-out in assay [10]: solute carrier (SLCO1B1), SLCO1B1 (gene 10599)
As to the kind of experiment: LTEA_HepaRG_SLCO1B1: Life Technologies and Expression Analysis (LTEA) Assay for solute carrier (SLCO1B1) using HepaRG (AID 2283530). A digest of the protocol: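 Human HepaRG cultures treated for 48 h with an eight-concentration half-log series topping at 100 uM; SLCO1B1 measured by qRT-PCR and fitted bidirectionally relative to DMSO.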

Read-out in assay [11]: sulfotransferase 2A1 (SULT2A1), SULT2A1 (gene 6822)
Nature of the assay: LTEA_HepaRG_SULT2A1: Life Technologies and Expression Analysis (LTEA) Assay for sulfotransferase 2A1 (SULT2A1) using HepaRG (AID 2283531). A digest of the protocol:
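Gene-expression endpoint in a human liver cell line: SULT2A1 mRNA change after 48 h chemical treatment, curves fitted in both directions relative to 0.5% DMSO vehicle. Concentrations spanned eight half-log steps from 100 uM.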

Read-out in assay [12]: Transforming Growth Factor (TGFA), TGFA (gene 7039)
Nature of the assay: LTEA_HepaRG_TGFA: Life Technologies and Expression Analysis (LTEA) Assay for Transforming Growth Factor (TGFA) using HepaRG (AID 2283532). Put shortly: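 TGFA transcript quantified by qRT-PCR (Fluidigm arrays) against three housekeeping genes, after 48 hours chemical treatment of HepaRG cells. Top concentration 100 uM with half-log dilutions, 8 points, duplicates, 0.5% DMSO.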

Read-out in assay [13]: Transforming Growth Factor (TGFB1), TGFB1 (gene 7040)
As to the kind of experiment: LTEA_HepaRG_TGFB1: Life Technologies and Expression Analysis (LTEA) Assay for Transforming Growth Factor (TGFB1) Transporter using HepaRG (AID 2283533). A digest of the protocol: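 Eight-point concentration-response (max 100 uM, half-log) in HepaRG under serum-free induction conditions, 48 h. TGFB1 mRNA by qRT-PCR, housekeeping-normalized.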

Read-out in the next assay: TIMP1, TIMP1 (gene 7076)
As to the kind of experiment: LTEA_HepaRG_TIMP1: Life Technologies and Expression Analysis (LTEA) Assay for TIMP1 using HepaRG (AID 2283534). A digest of the protocol:
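TIMP1 induction or repression in HepaRG cells after 48 h chemical exposure (eight concentrations, highest 100 uM), assessed by normalized qRT-PCR with bidirectional fitting to DMSO controls.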

Read-out in assay [14]: Tumor necrosis factor receptor 1 (TNFRSF1A), TNFRSF1A (gene 7132)
As to the kind of experiment: LTEA_HepaRG_TNFRSF1A: Life Technologies and Expression Analysis (LTEA) Assay for Tumor necrosis factor receptor 1 (TNFRSF1A) using HepaRG (AID 2283535). A digest of the protocol: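 Assay uses 48 h chemical treatment of differentiated HepaRG monolayers, tested in duplicate at eight concentrations from 100 uM downward in 0.5% DMSO. mRNA is normalized to ACTB, GAPDH and POLR2A, with induction or suppression fitted relative to vehicle.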

Read-out in assay [15]: Cellular tumor antigen p53 (Homo sapiens) (UniProt P04637)
As to the kind of experiment: LTEA_HepaRG_TP53: Life Technologies and Expression Analysis (LTEA) Assay for Tumor Protein P53 (TP53) using HepaRG (AID 2283537). A digest of the protocol:
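HepaRG, 48 h exposure, top 100 uM, half-log 8-point, 0.5% DMSO vehicle, duplicates. Read: TP53 mRNA by TaqMan qRT-PCR, normalised to ACTB/GAPDH/POLR2A; bidirectional fit vs DMSO.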

Read-out in assay [16]: Signal transducer and activator of transcription 3 (Homo sapiens) (UniProt P40763)
As to the kind of experiment: LTEA_HepaRG_STAT3: Life Technologies and Expression Analysis (LTEA) Assay for Signal transducer and activator of transcription (STAT3) using HepaRG (AID 2283529). A digest of the protocol: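 STAT3 transcript quantified by qRT-PCR against three housekeeping genes (ACTB, GAPDH, POLR2A), fitted both directions relative to DMSO. HepaRG cultures exposed 48 h to eight half-log concentrations, top 100 uM, 0.5% DMSO, serum-free induction medium.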

Read-out in assay [17]: Thyroid Hormone Responsive (THRSP), THRSP (gene 7069)
As to the kind of experiment: LTEA_HepaRG_THRSP: Life Technologies and Expression Analysis (LTEA) Assay for Thyroid Hormone Responsive (THRSP) using HepaRG (AID 2283536). Put shortly: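 THRSP transcript quantified by Fluidigm qRT-PCR against three housekeeping genes after 48 h chemical exposure of HepaRG cells in serum-free induction medium; eight-point half-log series, top 100 uM, 0.5% DMSO vehicle, duplicate wells.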

Read-out in assay [18]: succinate dehydrogenase complex iron sulfur subunit B (SDHB), SDHB (gene 6390)
As to the kind of experiment: LTEA_HepaRG_SDHB: Life Technologies and Expression Analysis (LTEA) Assay for succinate dehydrogenase complex iron sulfur subunit B (SDHB) using HepaRG (AID 2283528). A digest of the protocol:
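HepaRG, 48 h exposure, 8-pt half-log series from 100 uM in 0.5% DMSO, duplicates. Readout: SDHB mRNA by Fluidigm qRT-PCR vs housekeeping genes; bidirectional fit relative to DMSO.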

Read-out in assay [19]: UDP glucuronosyltransferase (UGT1A1), UGT1A1 (gene 54658)
Nature of the assay: LTEA_HepaRG_UGT1A1: Life Technologies and Expression Analysis (LTEA) Assay for UDP glucuronosyltransferase (UGT1A1) using HepaRG (AID 2283538). Put shortly: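 UGT1A1 transcript level, measured by qRT-PCR with three housekeeping genes for normalization, after 48 h treatment of human HepaRG cells (0.5% DMSO, duplicates, up to 100 uM, half-log steps, 8 points). Curves fit both directions against DMSO baseline.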

Chain of Nuclear factor erythroid 2-related factor 2 (Homo sapiens) (Q16236 whole entry, looked up): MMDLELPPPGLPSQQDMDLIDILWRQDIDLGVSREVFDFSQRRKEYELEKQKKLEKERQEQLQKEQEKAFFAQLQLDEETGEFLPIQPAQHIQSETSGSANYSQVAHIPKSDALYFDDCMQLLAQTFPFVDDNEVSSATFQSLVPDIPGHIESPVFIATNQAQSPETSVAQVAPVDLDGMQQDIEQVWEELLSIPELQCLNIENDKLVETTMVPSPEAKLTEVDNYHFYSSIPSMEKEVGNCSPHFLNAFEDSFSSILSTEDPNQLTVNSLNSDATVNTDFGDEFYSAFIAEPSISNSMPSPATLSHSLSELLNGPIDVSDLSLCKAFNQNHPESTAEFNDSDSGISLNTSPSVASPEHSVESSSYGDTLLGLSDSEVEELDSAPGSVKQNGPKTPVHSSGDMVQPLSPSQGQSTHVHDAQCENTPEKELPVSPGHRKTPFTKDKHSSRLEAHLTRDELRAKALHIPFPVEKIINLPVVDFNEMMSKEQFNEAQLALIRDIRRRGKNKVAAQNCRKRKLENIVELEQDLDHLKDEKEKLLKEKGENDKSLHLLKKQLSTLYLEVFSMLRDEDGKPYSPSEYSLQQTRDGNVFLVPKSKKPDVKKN
Chain of Cellular tumor antigen p53 (Homo sapiens) (P04637 whole entry, looked up): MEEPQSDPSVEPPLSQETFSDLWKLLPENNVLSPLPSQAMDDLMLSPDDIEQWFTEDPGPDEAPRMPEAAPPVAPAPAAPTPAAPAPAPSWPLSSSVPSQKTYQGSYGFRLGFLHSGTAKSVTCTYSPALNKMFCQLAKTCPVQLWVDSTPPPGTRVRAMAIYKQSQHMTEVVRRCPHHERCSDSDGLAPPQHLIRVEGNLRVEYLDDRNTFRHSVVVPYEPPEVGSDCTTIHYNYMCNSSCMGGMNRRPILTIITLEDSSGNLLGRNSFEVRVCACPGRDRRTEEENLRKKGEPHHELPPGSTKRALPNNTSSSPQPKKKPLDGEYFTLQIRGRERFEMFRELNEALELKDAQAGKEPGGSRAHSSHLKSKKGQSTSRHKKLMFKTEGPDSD
Chain of Nuclear factor NF-kappa-B p105 subunit (Homo sapiens) (P19838 whole entry, looked up): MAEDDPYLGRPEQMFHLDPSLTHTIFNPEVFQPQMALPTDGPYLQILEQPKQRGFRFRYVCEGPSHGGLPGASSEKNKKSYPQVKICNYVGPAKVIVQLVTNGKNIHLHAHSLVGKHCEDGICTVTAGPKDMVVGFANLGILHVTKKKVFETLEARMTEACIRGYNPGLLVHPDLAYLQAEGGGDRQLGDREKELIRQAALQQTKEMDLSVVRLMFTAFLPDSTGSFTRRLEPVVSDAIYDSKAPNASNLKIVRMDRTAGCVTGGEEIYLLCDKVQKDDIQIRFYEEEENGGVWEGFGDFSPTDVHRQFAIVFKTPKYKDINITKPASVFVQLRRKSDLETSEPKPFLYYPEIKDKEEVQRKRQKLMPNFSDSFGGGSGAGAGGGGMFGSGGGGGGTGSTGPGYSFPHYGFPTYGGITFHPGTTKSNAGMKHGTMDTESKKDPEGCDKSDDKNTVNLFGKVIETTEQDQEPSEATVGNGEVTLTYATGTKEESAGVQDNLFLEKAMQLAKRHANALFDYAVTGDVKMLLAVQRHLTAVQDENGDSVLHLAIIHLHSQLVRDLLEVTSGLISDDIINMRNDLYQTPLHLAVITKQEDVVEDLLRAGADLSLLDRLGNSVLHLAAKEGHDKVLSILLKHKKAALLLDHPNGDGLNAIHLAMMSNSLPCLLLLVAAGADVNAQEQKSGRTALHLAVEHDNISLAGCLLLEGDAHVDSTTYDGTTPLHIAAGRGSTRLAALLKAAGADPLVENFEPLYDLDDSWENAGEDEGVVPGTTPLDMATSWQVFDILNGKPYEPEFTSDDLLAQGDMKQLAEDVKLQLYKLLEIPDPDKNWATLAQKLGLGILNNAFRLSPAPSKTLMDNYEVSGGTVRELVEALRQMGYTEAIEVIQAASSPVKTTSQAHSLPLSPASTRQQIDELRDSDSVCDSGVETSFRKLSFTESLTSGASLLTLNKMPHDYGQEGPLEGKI
Chain of Signal transducer and activator of transcription 3 (Homo sapiens) (P40763 whole entry, looked up): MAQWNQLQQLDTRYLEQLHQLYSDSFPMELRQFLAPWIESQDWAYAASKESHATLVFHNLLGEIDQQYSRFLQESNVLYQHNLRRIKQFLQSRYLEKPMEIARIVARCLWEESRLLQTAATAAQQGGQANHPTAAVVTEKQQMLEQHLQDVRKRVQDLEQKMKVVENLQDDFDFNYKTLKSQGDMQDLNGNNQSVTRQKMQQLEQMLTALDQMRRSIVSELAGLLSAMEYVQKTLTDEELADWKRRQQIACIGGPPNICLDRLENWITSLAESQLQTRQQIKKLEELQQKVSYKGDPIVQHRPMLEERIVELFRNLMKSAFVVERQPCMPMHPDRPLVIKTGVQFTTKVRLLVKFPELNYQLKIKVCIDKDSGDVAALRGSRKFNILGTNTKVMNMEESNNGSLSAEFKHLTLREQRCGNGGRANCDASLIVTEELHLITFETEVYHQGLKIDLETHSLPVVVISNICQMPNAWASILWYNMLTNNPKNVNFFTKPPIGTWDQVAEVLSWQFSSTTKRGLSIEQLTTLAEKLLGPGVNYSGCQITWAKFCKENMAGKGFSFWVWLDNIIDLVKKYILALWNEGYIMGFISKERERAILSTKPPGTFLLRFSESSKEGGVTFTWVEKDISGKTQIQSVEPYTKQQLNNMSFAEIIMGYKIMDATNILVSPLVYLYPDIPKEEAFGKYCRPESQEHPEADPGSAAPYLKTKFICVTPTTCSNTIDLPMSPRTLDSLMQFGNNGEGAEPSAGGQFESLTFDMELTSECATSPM

In the case of `C1CCC(SSC2CCCCC2)CC1`, the call in [1], in assay [2], in assay [3], in [4], in assay [5] and in [6] was inactive. Besides, the result in assay [7], in assay [8], in assay [9], in assay [10], in assay [11] and in assay [12] was inactive. In addition, the outcome in [13] was “inactive”; with TIMP1, TIMP1 (gene 7076), “inactive”; in assay [14], “inactive”; in assay [15], “inactive”.
In the case of `CCCCCC(=O)O`, the outcome in assay [1], in [2], in assay [3], in assay [4], in assay [5] and in [6] was inactive. Besides, the compound was called inactive in [8], in assay [9], in assay [16], in [10], in assay [11] and in assay [12]. The outcome in [13] was “inactive”; with TIMP1, TIMP1 (gene 7076), “inactive”; in [14], “inactive”; in assay [15] it was “inactive”.
As for `Cc1cccc(Nc2cc(Cl)nc(SCC(=O)O)n2)c1C`, the outcome in assay [1], in assay [2], in [3], in assay [4], in assay [5] and in [6] was inactive. Also, the call in assay [8], in [9], in assay [10], in assay [11], in assay [12] and in assay [13] was inactive. The outcome in the assay with TIMP1, TIMP1 (gene 7076) was “inactive”; in assay [14], “inactive”; in [17], “inactive”; in assay [15] it was “inactive”.
On to `COCCOCCOC`, for which the compound was called inactive in assay [1], in assay [2], in assay [6], in [7], in [16] and in assay [10]. In addition, the outcome in assay [11] is “inactive”; in [13], “inactive”; with TIMP1, TIMP1 (gene 7076), “inactive”; in assay [14], “inactive”. Besides, the AC50 in assay [3] is 2.8 µM (active); in [5] it was 0.243 µM (active); in assay [8] it was 0.315 µM (active); in assay [9], 9.92 µM (active); in assay [18] it was 10.9 µM (active); in [12] it was 1.21 µM (active). Moreover, the concentration at half-maximal activity (AC50) was 0.59 µM (active) in assay [15] and 3.2 µM (active) in assay [19].
